{
  "source": "the supplement of paper PMC11172423",
  "note": "Unmarked numbers belong to inactive results.",
  "data": [
    {"test_system": "Madurella mycetomatis MM55", "experiment": "growth relative to untreated control; higher = less inhibition, active = 20 or less", "conditions": "25 µM", "how_it_was_run": "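Viability readout used either MTS (2 h, 490 nm) or resazurin (600 nm). Before this, hyphal fragments of M. mycetomatis MM55 or F. senegalensis CBS197.79 in colourless RPMI 1640 with L-glutamine and MOPS (68–72% transmission at 660 nm) had been exposed in 96-well plates to compound at 100 or 25 µM for 7 days at 37 °C. Growth denotes metabolic activity relative to the untreated growth control, with a medium-plus-dye blank subtracted from both.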", "values": [
      {"smiles": "O=C(c1ccc(Nc2nccc(-c3cc(Cl)cc(C(F)(F)F)c3)n2)cc1)N1CC(O)C1", "growth": "110%"},
      {"smiles": "Cc1ccc(Cl)cc1NC(=O)c1c(-c2ccccc2Cl)noc1C", "growth": "32.8%"},
      {"smiles": "Nc1nc(Nc2ccc3c(c2)CC[C@@H](N2CCCC2)CC3)nn1-c1cc2c(nn1)-c1ccccc1CCC2", "growth": "4.07% (active)"},
      {"smiles": "OC1(CN2CCC(Oc3cccc(C(F)(F)F)c3)CC2)CCNC1", "note": "(centres undefined)", "growth": "5.37% (active)"},
      {"smiles": "COc1ccc(-c2ccc3c(-c4ccc(F)cc4)cnc(N)c3c2)cn1", "growth": "88.1%"},
      {"smiles": "CN(c1ncc2nc(Nc3cc(Cl)cc(C(F)(F)F)c3)n(C3CCNCC3)c2n1)C1CC1", "growth": "54.8%"},
      {"smiles": "COc1cc2c3cc1Oc1c(OC)c(OC)cc4c1[C@@H](Cc1ccc(O)c(c1)Oc1ccc(cc1)C[C@@H]3N(C)CC2)N(C)CC4", "growth": "88.9%"},
      {"smiles": "C[C@@H]1CCCN1CCc1cc2cc(-c3ccc(C#N)cc3)ccc2o1", "growth": "71.7%"},
      {"smiles": "CCN1C(=O)N(CCC(C)C)C2(CCN(Cc3cc(O)cc(Cl)c3)CC2)C1=O", "growth": "99.4%"},
      {"smiles": "O=C(Nc1ccc(Cl)c(C(F)(F)F)c1)Nc1ccc(Cl)c(C(F)(F)F)c1", "growth": "43.5%"},
      {"smiles": "Cc1cnc2nc(NC3COc4ccccc43)nc(NC(C3CC3)C3CC3)c2c1", "note": "(centres undefined)", "growth": "7.72% (active)"},
      {"smiles": "O=C(NC(CCO)C1CCCCC1)c1cc2ccc(C(F)(F)F)cc2[nH]1", "note": "(centres undefined)", "growth": "101%"},
      {"smiles": "Cc1cccc(C=NNc2cc(N3CCOCC3)nc(OCCc3ccccn3)n2)c1", "growth": "45.9%"},
      {"smiles": "Nc1nc2ccccc2n1CC(O)c1ccc(Cl)cc1Cl", "note": "(centres undefined)", "growth": "95.4%"}
    ]}
  ]
}
